Results published in the supplement of paper PMC11417369.
Whole data set: some 25,000 sequences, median “ln(normalized median fluorescence intensity)” near 7.1, cut for the highest 2% near 10. This excerpt belongs to a sample that is enriched for the highest values.

Test system: PfSIP2 AP2 domain 1 (GST-tagged)
Experiment: gcPBM binding intensity (ln(normalized median fluorescence intensity)); higher = stronger DNA binding
Procedure, shortened: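 DNA-binding domains from P. falciparum, fused to GST and produced in E. coli, were put on an Agilent 4 × 180k double-stranded probe array for 1 h in 1× PBS holding 1% milk, 0.2 mg/ml BSA, 0.5% salmon testes DNA and 0.03% Triton X-100. Probes were primer-extended, 36 bp long and drawn from intergenic genomic regions, with negative controls included. After Alexa488 anti-GST antibody detection and a 488 nm scan, binding intensity was set as the highest Masliner-normalised natural-log median intensity across replicate spots of either probe orientation.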

Row | Sequence | gcPBM binding intensity (ln)
1 | TATAATGTATGTAGTGCACACCTCTATAATATATTA [CACACA_site8560] | 10.3
2 | ATATATATTATATAGTGTACCTATGTATAATAATAT [XGTACX_site1683] | 7.16
3 | TTTCTAATTTATATCACACACATATAAATATAGTAA [CACACA_site6210] | 7.19
4 | ATATATATTAAAAATAGTACATATAATAAAAATCAT [XGTACX_site4265] | 7.11
5 | AAGTATAGTCTTACATATATATATATATATATATAT [GTGCAC_negctrl_site280] | 9.42
6 | AACAAGTTGCATGGTGCACACATGTATATATATCTA [CACACA_site2548] | 11.6
7 | TTATAATATATATAAAAGAAAAAAAATTATAATATA [CACACA_negctrl_site90] | 6.69
8 | CATACATACAGATATACACACATATATAATAATATA [CACACA_site5477] | 7.14
9 | AACATTTTAAATTATACACACATTTTGAATATATAT [CACACA_site3470] | 7.2
10 | GTCTAAAAATAAAAAGTGCATTTGTTTAATATTTTG | 9.52
11 | TGTACGTTTTATAACACACACACAAAAAAAAAAAAA [CACACA_site3875] | 7.09
12 | TTTCTTTTTTTTTAATGTACTTTTTTTATAAAAGGT [XGTACX_site5688] | 7.27
13 | TATACCTTAATATACACACATACATATATATATATA [CACACA_site1339] | 9.12
14 | AAATAAAAAAAGAAACGTACATATATTGGTTTCGTC [XGTACX_site3510] | 6.96
15 | AAATATAATAATATATGTACATATATATATATATAT [XGTACX_site6980] | 9.73
16 | CATGAATATTTTAATGTGCACATTTATCATTATATG | 8.69
17 | CATATATGGTTATATACATGCACCATTATATTATTA [TGCATGCA_site520] | 10.3
18 | ATCATATTTATGTTGGTGCATTATACATAAAGTTTA [GTGCAC_site9574] | 10.2
19 | AAAAAGGAAATAATAACACACATTAATAATTATAAA [CACACA_site3401] | 6.67
20 | AATTTAATATAATGCACACATAAAAAAAAATTCAAA [CACACA_site2062] | 7.16
21 | TATATAATCGAGTGCACACACAAAAAAAAAGTGAAC [CACACA_site1483] | 10.8
22 | AATTATTGTGAAGGGAAAACAAAAAAGTTTATAATT [CACACA_negctrl_site1337] | 6.87
23 | TGTATAATATTTGGTGCACACAAATTAACAACTGTT [CACACA_site9245] | 11.4

Row | Sequence | gcPBM binding intensity (ln)
24 | GAAAGAAATAAAGGTGGTACATAAATAAAAACTAAG [XGTACX_site4826] | 7.38
25 | TCATAATGAAAACAAGCACACATACATAAAATAAAA [CACACA_site9069] | 7.01
26 | AAATATAATAATAATTTAAGAATCTAATATTTTATA [CACACA_negctrl_site831] | 6.59
27 | GATGAAAATAGAAATACACACTAAAAAATAAAATTA [CACACA_site4764] | 6.75
28 | CATTTTTTTTTATAAATACACACGTACGGGTGCATA [CACACA_site1569] | 10.9
29 | AATATTACAATTTGGTGTACAGGTGCACATGCCTCA [XGTACX_site1730] | 11.5
30 | ATATAAAAATACAGGTGTACATTTTTTCATATTTAT [XGTACX_site6959] | 7.18
31 | TTTTTTTTTTCTTAGGTGCAAAAAATAAGTATATAT [GTGCAC_site9394] | 10.1
32 | AAATACATAACTTAAAATTTGTTCATATCTATACAT [TGCATGCA_negctrl_site249] | 6.94
33 | AAGGAAAAGTAAAGAAGTACTGTACCGCCAAAAAAA [XGTACX_site2607] | 6.98
34 | ACGGAAAAAGAAAAGGTGCATATGGACACAATATAT | 11.3
35 | GCATATTTTATAATTTTACACACCATATAAAATAAT [CACACA_site8904] | 7.2
36 | TGTCAATCATATAAATGTACATTTTAAATGAGGTGT [XGTACX_site7391] | 7.36
37 | ATTATGTACAAAATGGTGCAATATTATACATATATA [GTGCAC_site9468] | 10.4
38 | AGTACATTTTTGTGTGTGCACTAATATTATATACTT [GTGCAC_site9568] | 10.3
39 | AATATATTTATGCTCATGCACTTTTTTTTTTTTTTT [GTGCAC_site9654] | 8.89
40 | AGCACACGCAGACACACACACACACGCACACGCACA [CACACA_site6306] | 8.43
41 | TAGAATAAGATAGATATACACACCATTATAAATATA [CACACA_site2500] | 6.78
42 | GATTGATTATATGTGTGTACTTATATGTTAAAAAAA [XGTACX_site4784] | 7.29
43 | TAATTATAATAATAACGTACATATATAAAATGGTGA [XGTACX_site8434] | 7.21
44 | ATTAAAAATATAGTCACACATACACCCATATATATT [CACACA_site5394] | 6.92
45 | ATCACAAAATGGAATGTTCTATGATATATATGTATA [XGTACX_negctrl_site460] | 7.02
46 | CTGTACACTTAAACGGTGCAAAAAGAAAAAAAAGAA | 10.9

Row | Sequence | gcPBM binding intensity (ln)
47 | TGTTATTATAACATTTTTTTCAAAATAGCTTTAGAA [CACACA_negctrl_site266] | 6.77
48 | AAAAAGAACACAAAAAGTACAAAAATTATAATGATA [XGTACX_site2676] | 6.98
49 | TGCCCTTTGGTTATAACACACATGCACACGTAAATA [CACACA_site7750] | 7.71
50 | AATGAAAAATGTATCGTTAAAGGGTATCTTAAGGAT [XGTACX_negctrl_site222] | 6.84
51 | AAATTATGCATCGAGGTGCGTCTTAAAATATAGTGG | 10.3
52 | CACCCGCACGTATTTGCACACATTGCCACGTAATTA [CACACA_site5786] | 7.76
53 | TTTGAATCCTTATATACACACATTATGTAATATTAT [CACACA_site561] | 7.1
54 | CAAATATATATTTATTGTACATATTGTTTATATGGT [XGTACX_site5246] | 7.14
55 | ACATATAAATATTGTGTGCACACACATAATATATAT | 8.29
56 | GATAAAATCACTGGTGCATGTAGATATATAATATTA [TGCATGCA_site589] | 10.5
57 | AAAAAATAAAAAATATGTACACATTCAAAATTTTAC [XGTACX_site8479] | 6.91
58 | TATGAACACCAACACACACACAAAAAAAAAAAAAAA [CACACA_site2013] | 7.3
59 | ATATATATATATGCATGTACATATATTTGTTATATC [XGTACX_site3197] | 9.3
60 | GAAAAATTTTTATATGTGCACATGTTATATATAATT [GTGCAC_site9742] | 8.64
61 | AGCAAGACGGGGTGCACACAAACTAATATGCCGAAT [CACACA_site159] | 12.1
62 | ATGTTTTAATGAGGTTTGCACTATATTTTAATGAAC | 8.64
63 | ATATATATTAATAGTTGTACTATTATAATATTACAA [XGTACX_site1213] | 7
64 | AAAATTTCTTTTTTTTGTACATATATAATAATATAT [XGTACX_site7107] | 6.92
65 | CATTTTGTAAGATATGCACACATGGATCATATTTTA [CACACA_site423] | 6.94
66 | TATGTATGTGCTTGTGCGCACCGATAATATAGCCAA | 9.96
67 | AAGTATTATTTTTATGCATGTGAAGTGCAAAATAAA [TGCATGCA_site198] | 9.56
68 | TATAAAAGTGGACACACACACATATATATATATATA [CACACA_site4673] | 9.47
69 | ATATGGTGATATAGGTGTACATTTTGATGCTTATTT [XGTACX_site4283] | 6.95

Row | Sequence | gcPBM binding intensity (ln)
70 | TTTATGAAACAGTGCACACATAAAAATAAATACATA [CACACA_site5631] | 11.2
71 | TCTTATGAATATCCCCGTACACATATATTTCTTATA [XGTACX_site6877] | 7.22
72 | ATAATAATAAAGTGAACACACACATATAATATATAT [CACACA_site9378] | 7.19
73 | TGCAAAAAATTCCACACACACACACGCATATAAATA [CACACA_site6696] | 7.27
74 | ATAGTTTTATATAAATGTACAAATGATTTCAAATAG [XGTACX_site8236] | 7.08
75 | ATAACATACATAACAACACACAATATTTATAGGTAT [CACACA_site6243] | 7.12
76 | CAATTATTGTAATGCATGCACTGAATATAAAAAGAA | 9.18
77 | CCATATAATATGAACAGTACACACAAAATAAATTCG [XGTACX_site7590] | 7.08
78 | TTGTTAAATATTTATAAAATGAATTTAAAATGTACT [CACACA_negctrl_site665] | 7.05
79 | ATTTTGTTATGAAACACACACATATAAATATAAATA [CACACA_site7679] | 7.26
80 | GTAAGAAAGAAAGGAAGTACGTAAGAAAGTAAGAAC [XGTACX_site1239] | 7.27
81 | ATATTAACTATCATAACACACACAGTAGACATATTT [CACACA_site6941] | 6.99
82 | AAAAATATAAACTGCACACACACAAAAAAAGAAAAA [CACACA_site648] | 7.25
83 | TATAATAGTTCATAGGTGCAATATAATAAATTTATA [GTGCAC_site9573] | 9.98
84 | TCCTAATATATGTATGCACACACAATATATACATAT [CACACA_site9111] | 7.36
85 | ATATTTTTATTTTCTTTACACACCACATAATTTTTT [CACACA_site4060] | 7.09
86 | TTTTAAATTTTTTAAAGTACACGTCGAAAAGGTATA [XGTACX_site76] | 7.93
87 | ATATATATTAATATTTGTACATAAAATTATTTCAAT [XGTACX_site5364] | 7.14
88 | TATATATATATATGTGCACACATAATAAAAAAAAAA [CACACA_site3830] | 9.64
89 | AGGATAAAAGTTATGGTGCATTAACCTATTTAAATA | 10.2
90 | TTATGGTGCATGAAATCACACATTGATATATATGCT [CACACA_site5352] | 11.3
91 | TAAAAGATAAAATATGCATGTGTAATTTTTTTTTTT [TGCATGCA_site955] | 6.79
